In PubChem BioAssay (NCI):
This is part of a sample that, as a whole, favours compounds with a hit. Of some 79,000 tested, about 15% had one in any assay. Activity calls are given as the source filed them. Cut-off read from the data, not from the text of the source: active = growth inhibition above about 70%; inactive = the rest.

Legend:
[1] = NCI Yeast Anticancer Drug Screen. Data for the rad50 strain (AID 155);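 note: 0% = growth of vehicle-only cultures of the same strain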; details: S. cerevisiae rad50 strain growth inhibition; at 50.0 µM; hits give high values
In short: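 Growth of the mutant yeast was measured after compound exposure and referenced to vehicle-treated cultures.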

[2] = NCI Yeast Anticancer Drug Screen. Data for the mec2-1 strain (AID 157); details: S. cerevisiae mec2-1 strain, at 50.0 µM, hits give high values
In short: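 Using mec2-1 yeast: add compound, measure growth, express inhibition versus vehicle-treated cultures.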

[3] = NCI Yeast Anticancer Drug Screen. Data for the sgs1 mgt1 strain (AID 161);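 note: 0% = growth of cultures given vehicle only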; details: S. cerevisiae sgs1 mgt1 strain, at 50.0 µM, hits give high values
In short: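 Compounds are added to genetically altered yeast, and growth is compared with cultures given vehicle alone to give percent inhibition.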

[4] = NCI Yeast Anticancer Drug Screen. Data for the cln2 rad14 strain (AID 165);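 note: 0% = growth equal to vehicle treated cultures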; details: S. cerevisiae cln2 rad14 strain, at 50.0 µM, hits give high values
In short: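 Yeast strain cln2 rad14, bearing defects in cell cycle control and DNA repair, serves as the test system; values reflect growth inhibition compared with vehicle.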

[5] = NCI Yeast Anticancer Drug Screen. Data for the bub3 strain (AID 167); details: S. cerevisiae bub3 mutant strain, at 50.0 µM, hits give high values
In short: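 Whole-cell yeast assay. The mutant strain was incubated with compounds, and growth inhibition was determined by comparison with vehicle-treated cells.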

[6] = NCI Yeast Anticancer Drug Screen. Data for the mlh1 rad18 strain (AID 175); details: S. cerevisiae mlh1 rad18 strain growth inhibition; at 50.0 µM; hits give high values
In short: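 Steps: expose repair-defective yeast to compound; measure growth; express inhibition against vehicle-treated controls.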

Measured: growth inhibition

CC(=O)OCc1cc(=O)n2c([nH]c3ccccc32)c1C#N
inactive: [1] 11.1% | [2] 10.6% | [3] -24.6% | [4] -15.5% | [5] -26.3% | [6] -2.6%

O=C(O)C1Nc2ccccc2NC1=O (configuration not stated)
inactive: [1] 3.55% | [2] -3.15% | [3] -5.5% | [4] -47% | [5] -4.35% | [6] 3.3%

CN1CC2=C(C1)C(N(C(=O)c1ccc(-c3ccccc3)cc1)C(=O)c1ccc(-c3ccccc3)cc1)=NCN2
inactive: [1] 11.4% | [2] 3.25% | [3] 16.1% | [4] 10.6% | [5] 0.6% | [6] 21.6%

COc1cc(NCC(C#N)C#N)ccc1N=Nc1ccc([N+](=O)[O-])cc1
inactive: [1] 25.9% | [2] 26.4% | [3] 10.5% | [4] 18.8% | [5] 12.7% | [6] 48.9%

O=C(O)c1ccc(S(=O)(=O)c2cccc(Cl)c2)cc1
inactive: [1] 0.85% | [2] 7.8% | [3] 8.65% | [4] -18.7% | [5] -16.1% | [6] 6.45%

CCOCCn1c(=O)cc(C)c2ccccc21
inactive: [1] -20.3% | [2] 1.6% | [3] -16.8% | [4] -41.3% | [5] 14.2% | [6] -13.7%

COC(=O)Nc1nc2ccccc2n1-c1ccccc1
inactive: [1] 18.9% | [2] 2.85% | [3] 10.6% | [4] 14.2% | [5] 16.4% | [6] 17.5%

Nc1c(S(=O)(=O)O)ccc2c1C(=O)c1ccccc1C2=O
inactive: [1] 27.9% | [2] 24.2% | [3] 34% | [4] 6.5% | [5] 49.1% | [6] 16.4%

O=C(COCC(=O)N/N=C/c1ccc(O)cc1)N/N=C/c1ccc(O)cc1
inactive: [1] -10.4% | [2] 22.2% | [3] 31.8% | [4] -11.9% | [5] 18.1% | [6] 26.3%

COc1ccc2c(c1)CCCN1CCc3cc(OC)c(OC)cc3C21 (configuration not stated)
inactive: [1] 21.1% | [2] 60.8% | [3] -21.3% | [4] -8.85% | [5] 4.5% | [6] -17.7%

CC1(C)CC(C2CC(C)(C)CC(C)(C)[C@H]2O)[C@@H](O)C(C)(C)C1 (some centres not stated)
inactive: [1] -17.3% | [2] -2.3% | [3] -2.1% | [4] -13.2% | [5] -25.8% | [6] -19.9%

O=c1[nH]c(=O)c2nccnc2[nH]1
inactive: [1] 9.1% | [2] -0.6% | [3] -10.7% | [4] 0.75% | [5] 5% | [6] 5.1%

Cc1c(C(=N)N)oc2ccccc12
inactive: [1] 6.3% | [2] 0.05% | [3] 0.4% | [4] -31.5% | [5] -4.15% | [6] 3.95%

Cc1ccccc1N1C(=O)C2CC=CCC2C1=O (configuration not stated)
inactive: [1] -13.3% | [2] 0.25% | [3] 12.2% | [4] -34.8% | [5] -14.4% | [6] -21.6%

COc1ccc(/C=C(\Cl)c2ccc(OC)cc2)cc1
inactive: [1] -2.9% | [2] 3.8% | [3] -26.6% | [4] -18.1% | [5] 5.6% | [6] -26.8%

Cc1ccc(N(C(=O)Nc2ccc(F)c(Cl)c2)C2=NCC(C)S2)cc1 (configuration not stated)
inactive: [1] -57.5% | [2] -14.4% | [3] -45% | [4] -13.7% | [5] -5.05% | [6] -51.4%

O=C(OCC1OC(OC(=O)c2ccc([N+](=O)[O-])cc2)CC(OC(=O)c2ccc([N+](=O)[O-])cc2)C1OC(=O)c1ccc([N+](=O)[O-])cc1)c1ccc([N+](=O)[O-])cc1 (configuration not stated)
inactive: [1] 11.2% | [2] 15.2% | [3] 4.1% | [4] -7.35% | [5] -4.15% | [6] 36.5%

CO/N=C1\C(C)(C)C(C)(C)C(C)(C)C1(C)SS(=O)(=O)O (configuration not stated)
inactive: [1] 23.6% | [2] 19.1% | [3] 12.6% | [4] 17.6% | [5] 20.8% | [6] 29.9%

O=C1c2ccccc2C(=Cc2cccnc2)c2ccccc21
inactive: [1] 35.3% | [2] 31.9% | [3] 30.1% | [4] 20.2% | [5] 55.1% | [6] 40.7%

CC(CCC(=O)O)[C@H]1CCC2[C@@H]3C(=O)C[C@@H]4CC(O)CC[C@]4(C)C3CC[C@@]21C (some centres not stated)
inactive: [1] 38.8% | [2] 18.1% | [3] 41.5% | [4] 35.8% | [5] 19.9% | [6] 23.1%

Brc1cn2[n+](c1)[B-]n1cc(Br)c[n+]1[B-]2
inactive: [1] 0.85% | [2] -4.6% | [3] -3.6% | [4] -7.65% | [5] 6.65% | [6] 12%

CC(C)(C)/C(CC(=O)CCC(=O)Nc1ccc(Cl)cc1)=N\NC(N)=S
inactive: [1] 11.7% | [2] -6.75% | [3] 19.1% | [4] 9.75% | [5] 1.65% | [6] 20.8%

c1ccc(C2CCCN2)cc1 (configuration not stated)
inactive: [1] 6% | [2] -12.4% | [3] -11% | [4] 6.25% | [5] -1.4% | [6] 4%

COc1ccc(CC2COC(=O)[C@@H]2Cc2ccc(O)cc2)cc1OC (some centres not stated)
inactive: [1] -32.9% | [2] -43.5% | [3] -14.1% | [4] -2.85% | [5] 4% | [6] -7.55%

COc1ccc2c(c1OC)C(O)N1CCc3cc4c(cc3C1=C2C(=O)c1ccccc1)OCO4 (configuration not stated)
inactive: [1] 6.75% | [2] 14.2% | [3] 0.5% | [4] -5.3% | [5] 28.1% | [6] 22.8%

CCCCCCCC(CC#N)(CCCCC)CCCCCC (configuration not stated)
inactive: [1] 16.6% | [2] -10.1% | [3] 11.9% | [4] -8.3% | [5] 7.1% | [6] 26.1%

CCSC(SCC)C(NC(C)=O)C(O)C(O)COC(=O)c1ccccc1 (configuration not stated)
inactive: [1] 6.05% | [2] 17.3% | [3] 17.4% | [4] 12% | [5] 1.35% | [6] 25.2%

CCCCCCCCCCCCCCCCOc1ccc(C(=O)O)cc1
inactive: [1] 1.4% | [2] 0.75% | [3] 5.3% | [4] 8.35% | [5] 3% | [6] -16%

NC(CSSCC(NC(=O)CNC(=O)OCc1ccccc1)C(=O)O)C(=O)O (configuration not stated)
inactive: [1] -13.3% | [2] -38% | [3] -11.2% | [4] -62.8% | [5] -1.05% | [6] 2%

Cc1c(C(=O)O)c(-c2ccc([N+](=O)[O-])cc2)c(C=O)n1-c1ccccc1
inactive: [1] -4.9% | [2] 10.9% | [3] 3.3% | [4] -8.5% | [5] 25.7% | [6] 22.9%

Fc1ccc(N2C(c3ccccc3)=N[C@@H](N3CCOCC3)[C@@H]2N2CCOCC2)cc1
inactive: [1] 21.4% | [2] 11.2% | [3] 4.2% | [4] -19.9% | [5] -2.2% | [6] 20%

CC(=O)O[C@@H]1C[C@]2(C)[C@@H](C(C)=O)CC[C@H]2[C@@H]2CCC3=CC(=O)CC[C@]3(C)[C@H]21
inactive: [1] -7.5% | [2] -8.25% | [3] -23% | [4] 11.4% | [5] -10.4% | [6] 13.2%

C1CCCCC2(CCCCCCCCC3(CCC1)OCCO3)OCCO2
inactive: [1] -2% | [2] -21.2% | [3] -8.5% | [4] 25.6% | [5] 1.1% | [6] -5.25%

CO[C@@H]1C[C@H]2[C@@H]3CC[C@H]([C@H](C)COC(C)=O)[C@@]3(C)CC[C@@H]2[C@@]2(C)CC[C@H]3C[C@]312
inactive: [1] -4.65% | [2] 5.8% | [3] 1.55% | [4] -9.65% | [5] -1.6% | [6] 5.4%

O=[N+]([O-])c1cc(NC(=S)SCc2ccc3c(c2)OCO3)ccc1Cl
inactive: [4] 42.8% | [5] 56.4%
active: [1] 82.7% | [2] 72.2% | [3] 76.7% | [6] 78%

CCOC(=O)c1cc(-n2nnc3ccccc32)cn1C
inactive: [1] -4.7% | [2] -23.4% | [3] 0.35% | [4] -3.6% | [5] 19.4% | [6] -0.65%

CC1=NC2(CCCCC2)N(Cl)C(=O)C1SC#N (configuration not stated)
inactive: [1] -45.2% | [2] -72.3% | [3] -23.8% | [4] -27.6% | [5] -13.8% | [6] -27.4%
